# Experimental data as given in PubChem BioAssay (NCI).
# About 83,000 compounds went through this panel and 20% of them were active in at least one assay; those are over-represented in the sample as a whole.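 96-well plates, one dose, 48 hours. Percent growth reported; active if below 10.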 Activity calls are given as the source filed them.
# Test system: MDA-MB-468 breast
# Experiment: NCI-60 one-dose screen, 48 h (100 = growth as untreated, 0 = no growth, -100 = all killed)
# Conditions: 10 µM unless noted
row,SMILES,growth
1,O=C(c1nn(-c2ccc(Cl)cc2)cc1O)n1nc(C(F)(F)F)cc1-c1ccccc1,32.8% (inactive)
2,O=C1/C(=C\c2cn(C(=O)c3ccc(Cl)cc3)c3ccccc23)c2ccccc2N1C(=O)c1ccc(Cl)cc1,51.7% (inactive)
3,CC(C)N1CC(=O)N2CSCC2C1=O (stereo not drawn),92.6% (inactive)
